# Data as given in PubChem BioAssay (NCATS).
# Values without a mark were called inactive. Records with an inconclusive call do not appear. The source made the active and inactive calls. Unless noted, calls follow the shape of the dose curve; as a rule, active = well fitted curve in either direction with a large enough effect (not every such curve was filed as active); inconclusive = small, poorly fitted or top-dose-only effect, or another doubt; inactive = flat fitted curve, though single readings scatter.
# Tests used:
# [1] = target: Lysosomal acid glucosylceramidase (Homo sapiens) (UniProt P04062); experiment: Glucocerebrosidase-p2 (AID 348; in the data active = potency below about 10 µM; also: potency is read from the fitted curve at half-maximal effect); settings: purified GBA, blue fluorogenic substrate, 40 min
# In short: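 Compounds titrated from 0.6 nM upwards against 0.2 nM enzyme in pH 5.9 citric acid/KH2PO4, taurocholate, tween-20; blue fluorogenic substrate 80 uM, 40 min room temperature, stopped and read Ex 365/Em 440 for AC50.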
# [2] = AP1 Signaling Pathway (AID 357); settings: ME-180 AP-1-bla reporter, EGF-induced, beta-lactamase ratio, 5 h; at 7.69 µM (top of the series) unless noted;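 also: ME-180 reporter cells stimulated with EGF at its EC50 level; % is scaled to controls: 0 for no effect and ±100 for the full control effect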
# In short: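 Titration-series screen for positive or negative modulators of EC50 EGF-induced signaling in ME-180 cells carrying an AP-1-driven beta-lactamase reporter. After 5 hours at 37 degrees Celsius, CCF4 460nm/530nm emission ratio gave %Activity; AC50 values derived.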
# [3] = target: Cytochrome P450 1A2 (Homo sapiens) (UniProt P05177); experiment: p450-cyp1a2 (AID 410; calls by dose curve; also: potency is read from the fitted curve at half-maximal effect;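 as to activity change, negative = inhibition: -100% = full effect of reference inhibitor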); settings: recombinant CYP1A2, luciferin-ME demethylation, luminescence; series mostly up to 11.4 µM
# In short: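 Luminescent readout of luciferin formed from Luciferin-ME by human CYP1A2; data normalized against complete inhibition by 57 uM furafylline. Enzyme 20nM, substrate 100uM at Km, 100mM KPO4 buffer, 60 min reaction at room temperature.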
# [4] = Stat Signaling Pathway (AID 446); settings: ME-180 SIE beta-lactamase reporter, IL-6 stimulated, 5 h; at 7.69 µM (top of the series) unless noted;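 also: ME-180 cervical cancer cells given 40 pM IL-6 alongside compound; SIE-controlled beta-lactamase reporter measured as 460/530 nm FRET emission ratio; % is scaled to controls: 0 for no effect and ±100 for the full control effect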
# In short: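 ME-180 cells carrying a SIE-driven beta-lactamase reporter are stimulated with 40 pM IL-6 for 5 h at 37C in the presence of compound. The 460/530 nm FRET substrate ratio is read after 2.5 h at RT. Data are normalised to 300 pM IL-6 and to 125 nM JAK inhibitor controls.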
# [5] = target: Glucocorticoid receptor (Homo sapiens) (UniProt P04150); experiment: GR-GFP Redistribution (AID 450;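 active = compounds whose dose series gives a full or clear partial fitted curve of increased nuclear translocation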; also: potency is read from the fitted curve at half-maximal effect); settings: U2OS GR-GFP nuclear translocation, laser cytometry, 2 h
# [6] = target: Glucocorticoid receptor (Homo sapiens) (UniProt P04150); experiment: GR-EFC Redistribution (AID 451; calls by dose curve; also: potency is read from the fitted curve at half-maximal effect); settings: CHO-K1 GR-EFC translocation, beta-gal luminescence, 2 h
# In short: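 Translocation of GR-ED fusion to nuclear EA restores b-gal, read by luminescence after 1 h room-temperature detection. Engineered CHO-K1 biosensor cells, 1,000/well, exposed 2 h at 37 C to titrations up to 46 uM final.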
# [7] = target: Mitogen-activated protein kinase 10 (Mus musculus) (UniProt Q61831); experiment: JNK3 AlphaScreen Assay (AID 530); settings: JNK3 lysate, c-Jun phosphorylation; series mostly up to 11.4 µM;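 also: kinase came from lysate of stimulated human HepG2 cells; signal reports phosphorylation of biotinylated GST-cJun 1-79 at Ser73 with 10 µM ATP; % is scaled to controls: 0 for no effect and ±100 for the full control effect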
# In short: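 Compound titrations were preincubated 15 minutes at room temperature with substrate, antibody and pre-activated JNK3-containing HepG2 lysate. Reactions were started with 10 uM ATP and stopped with EDTA-containing bead buffer for AlphaScreen detection.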
# [8] = target: 3',5'-cyclic-AMP phosphodiesterase 4B (Homo sapiens) (UniProt Q07343); experiment: qHTS Assay for Inhibitors of PDE-IV (AID 607; active = well fitted activation curve with a large enough effect in the main read-out, with a control signal flat, not every such curve was filed as active; also: % of control where 0% means no effect); settings: HEK293 ACTOne CNG channel cells, membrane potential fluorescence; series mostly up to 22.9 µM
# In short: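 HEK293 ACTOne cells with CNG channel (1000/well), endogenous PDE4; membrane potential dye, compounds up to 22.9 uM final. Fluorescence Ex 535/Em 590; RO 20-1724 (100 uM final) as reference.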
# [9] = target: Cytochrome P450 3A4 (Homo sapiens) (UniProt P08684); experiment: qHTS Assay for Activators of Cytochrome P450 3A4 (AID 885; active = well fitted curve in the direction sought with a large enough effect; an effect the other way counts as inactive or inconclusive; also: nearly all actives have a fitted effect of over 65% in size); settings: recombinant CYP3A4, Luciferin-PPXE luminescence, 60 min; series mostly up to 11.4 µM
# In short: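 Human CYP3A4 (20 nM) with Luciferin-PPXE at 25 uM (its KM) in 200 mM KPO4; 10 min compound preincubation, then NADPH regeneration and 60 min reaction at RT. Luciferin read by luminescence; normalized to 57 uM ketoconazole full inhibition.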
# [10] = target: Cytochrome P450 2C9 (Homo sapiens) (UniProt P11712); experiment: qHTS Assay for Inhibitors and Substrates of Cytochrome P450 2C9 (AID 883; active = well fitted curve in the direction sought with a large enough effect; an effect the other way counts as inactive or inconclusive; also: nearly all actives have a fitted effect of over 60% in size; also: potency is read from the fitted curve at half-maximal effect; as to activity change, negative = inhibition: % is scaled to controls: 0 for no effect and ±100 for the full control effect); settings: recombinant CYP2C9, luciferin-H luminescence, 60 min; series mostly up to 11.4 µM
# In short: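 Luminescent read-out of deoxyluciferin hydroxylation, normalized to 57uM sulphaphenazole (AC100). Reaction: 10nM enzyme, 100uM Luciferin-H (equal to KM), 25mM KPO4, 10 min compound preincubation, then 60 min with NADPH regeneration, both at 37C.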
# [11] = target: Cytochrome P450 2C19 (Homo sapiens) (UniProt P33261); experiment: qHTS Assay for Inhibitors and Substrates of Cytochrome P450 2C19 (AID 899; active = well fitted curve in the direction sought with a large enough effect; an effect the other way counts as inactive or inconclusive; also: nearly all actives have a fitted effect of over 60% in size; also: potency is read from the fitted curve at half-maximal effect); settings: recombinant CYP2C19, luciferin-H EGE luminescence; series mostly up to 11.4 µM
# In short: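 Luminescence readout of luciferin formed from 10uM Luciferin-H EGE (KM level) by 5 nM CYP2C19 in 50mM KPO4. 60 min NADPH-driven reaction at 37C after 10 min compound preincubation; data scaled to 57uM ketoconazole inhibition.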
# [12] = target: Cytochrome P450 3A4 (Homo sapiens) (UniProt P08684); experiment: qHTS Assay for Inhibitors and Substrates of Cytochrome P450 3A4 (AID 884; active = well fitted curve in the direction sought with a large enough effect; an effect the other way counts as inactive or inconclusive; also: nearly all actives have a fitted effect of over 50% in size; also: potency is read from the fitted curve at half-maximal effect); settings: recombinant CYP3A4, Luciferin-PPXE luminescence; series mostly up to 57.1 µM
# In short: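 20 nM human CYP3A4 with 25 uM Luciferin-PPXE (at KM) in 200 mM KPO4, preincubated 10 min with compound; NADPH regeneration started a 60 min RT reaction. Luciferin detected by luminescence, normalized to 57 uM ketoconazole as full inhibition.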
# [13] = target: Cytochrome P450 2D6 (Homo sapiens) (UniProt P10635); experiment: qHTS Assay for Inhibitors and Substrates of Cytochrome P450 2D6 (AID 891; active = well fitted curve in the direction sought with a large enough effect; an effect the other way counts as inactive or inconclusive; also: nearly all actives have a fitted effect of over 60% in size; also: potency is read from the fitted curve at half-maximal effect); settings: recombinant CYP2D6, luciferin-ME EGE luminescence; series mostly up to 11.4 µM
# In short: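 Human CYP2D6 (5 nM) with 30 uM Luciferin-ME EGE (at Km) in 100 mM KPO4, compound preincubated 10 min, then NADPH regeneration system for 60 min at room temperature. Luciferin read by luminescence; normalized to 1.43 uM quinidine.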
# Chain of Cytochrome P450 3A4 (Homo sapiens) (P08684 whole entry, looked up): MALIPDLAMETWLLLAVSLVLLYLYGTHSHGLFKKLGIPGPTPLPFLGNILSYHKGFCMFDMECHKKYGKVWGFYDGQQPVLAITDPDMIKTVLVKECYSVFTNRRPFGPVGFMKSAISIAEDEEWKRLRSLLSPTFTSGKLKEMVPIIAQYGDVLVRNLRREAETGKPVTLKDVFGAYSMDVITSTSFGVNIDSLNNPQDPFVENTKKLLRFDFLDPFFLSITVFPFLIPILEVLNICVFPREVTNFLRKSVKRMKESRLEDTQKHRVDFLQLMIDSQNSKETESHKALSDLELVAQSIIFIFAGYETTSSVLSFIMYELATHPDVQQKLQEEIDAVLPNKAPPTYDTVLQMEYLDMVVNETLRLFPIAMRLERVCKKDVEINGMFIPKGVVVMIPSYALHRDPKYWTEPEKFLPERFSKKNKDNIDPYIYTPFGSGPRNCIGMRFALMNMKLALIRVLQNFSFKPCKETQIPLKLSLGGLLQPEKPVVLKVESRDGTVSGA
# Chain of 3',5'-cyclic-AMP phosphodiesterase 4B (Homo sapiens) (Q07343 whole entry, looked up): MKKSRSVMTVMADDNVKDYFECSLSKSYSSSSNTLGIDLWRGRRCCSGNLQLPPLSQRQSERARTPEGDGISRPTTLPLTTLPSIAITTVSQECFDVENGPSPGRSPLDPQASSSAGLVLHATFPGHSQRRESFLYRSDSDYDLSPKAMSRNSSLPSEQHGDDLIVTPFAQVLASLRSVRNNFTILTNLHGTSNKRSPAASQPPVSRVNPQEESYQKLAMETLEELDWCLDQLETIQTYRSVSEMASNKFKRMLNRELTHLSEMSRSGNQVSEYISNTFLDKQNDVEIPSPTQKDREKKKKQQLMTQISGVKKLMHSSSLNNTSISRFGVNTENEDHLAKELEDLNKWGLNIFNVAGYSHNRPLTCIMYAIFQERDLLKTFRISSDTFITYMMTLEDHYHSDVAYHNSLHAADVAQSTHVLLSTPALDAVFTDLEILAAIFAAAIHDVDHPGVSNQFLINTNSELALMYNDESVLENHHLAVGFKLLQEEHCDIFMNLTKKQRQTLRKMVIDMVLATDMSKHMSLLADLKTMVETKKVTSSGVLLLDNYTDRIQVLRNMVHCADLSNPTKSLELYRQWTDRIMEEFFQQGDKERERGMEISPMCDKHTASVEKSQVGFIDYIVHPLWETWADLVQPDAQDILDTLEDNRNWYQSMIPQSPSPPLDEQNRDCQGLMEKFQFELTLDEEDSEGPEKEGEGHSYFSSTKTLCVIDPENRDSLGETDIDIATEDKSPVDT
# Chain of Cytochrome P450 1A2 (Homo sapiens) (P05177 whole entry, looked up): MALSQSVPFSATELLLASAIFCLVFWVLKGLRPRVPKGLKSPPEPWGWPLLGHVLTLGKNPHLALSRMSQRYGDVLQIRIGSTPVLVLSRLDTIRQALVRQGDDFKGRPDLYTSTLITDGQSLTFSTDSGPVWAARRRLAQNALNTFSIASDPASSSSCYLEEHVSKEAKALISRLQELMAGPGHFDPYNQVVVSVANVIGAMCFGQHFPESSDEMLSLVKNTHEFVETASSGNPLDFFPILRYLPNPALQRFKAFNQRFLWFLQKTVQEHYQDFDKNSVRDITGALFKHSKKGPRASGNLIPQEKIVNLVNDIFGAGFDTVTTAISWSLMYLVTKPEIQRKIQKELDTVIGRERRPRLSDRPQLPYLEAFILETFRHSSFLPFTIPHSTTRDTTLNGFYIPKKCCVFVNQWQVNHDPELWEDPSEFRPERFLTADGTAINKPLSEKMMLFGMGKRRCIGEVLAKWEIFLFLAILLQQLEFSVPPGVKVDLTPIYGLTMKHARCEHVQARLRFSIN
# Chain of Cytochrome P450 2C9 (Homo sapiens) (P11712 whole entry, looked up): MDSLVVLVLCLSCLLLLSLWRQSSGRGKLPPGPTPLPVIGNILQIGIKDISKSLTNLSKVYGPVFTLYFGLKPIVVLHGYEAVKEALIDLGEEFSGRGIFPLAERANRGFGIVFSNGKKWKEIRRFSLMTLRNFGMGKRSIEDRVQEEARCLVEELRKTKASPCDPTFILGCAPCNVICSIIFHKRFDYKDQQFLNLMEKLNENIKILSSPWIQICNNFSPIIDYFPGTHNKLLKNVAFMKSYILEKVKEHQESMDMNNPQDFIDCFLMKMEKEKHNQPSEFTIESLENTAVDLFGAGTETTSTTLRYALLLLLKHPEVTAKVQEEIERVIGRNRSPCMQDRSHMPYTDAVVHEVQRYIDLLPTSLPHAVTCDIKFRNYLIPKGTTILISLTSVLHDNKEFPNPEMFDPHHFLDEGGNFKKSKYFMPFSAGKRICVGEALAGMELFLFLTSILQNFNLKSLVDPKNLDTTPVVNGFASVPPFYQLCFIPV
# Chain of Glucocorticoid receptor (Homo sapiens) (P04150 whole entry, looked up, the tested form may be a part): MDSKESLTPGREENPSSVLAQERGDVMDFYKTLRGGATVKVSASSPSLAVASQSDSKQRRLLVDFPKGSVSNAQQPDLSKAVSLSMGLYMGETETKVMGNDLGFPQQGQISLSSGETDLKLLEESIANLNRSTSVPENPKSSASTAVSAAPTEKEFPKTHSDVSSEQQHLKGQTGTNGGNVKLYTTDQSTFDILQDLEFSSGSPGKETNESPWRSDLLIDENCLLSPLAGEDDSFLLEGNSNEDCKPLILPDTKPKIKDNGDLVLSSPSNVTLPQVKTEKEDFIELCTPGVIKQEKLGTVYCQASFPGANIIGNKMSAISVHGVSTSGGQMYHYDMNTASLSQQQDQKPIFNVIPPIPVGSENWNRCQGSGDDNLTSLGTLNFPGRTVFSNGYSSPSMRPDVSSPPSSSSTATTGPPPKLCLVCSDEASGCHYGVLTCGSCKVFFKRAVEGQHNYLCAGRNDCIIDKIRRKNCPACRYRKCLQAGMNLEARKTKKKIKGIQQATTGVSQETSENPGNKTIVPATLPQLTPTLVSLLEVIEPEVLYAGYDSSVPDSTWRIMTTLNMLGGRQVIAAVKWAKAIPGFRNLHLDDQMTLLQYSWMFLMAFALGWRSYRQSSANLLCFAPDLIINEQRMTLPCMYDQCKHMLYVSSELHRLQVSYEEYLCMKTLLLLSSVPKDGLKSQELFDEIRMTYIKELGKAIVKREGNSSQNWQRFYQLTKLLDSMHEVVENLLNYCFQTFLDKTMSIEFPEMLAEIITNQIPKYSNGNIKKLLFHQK
# Chain of Cytochrome P450 2C19 (Homo sapiens) (P33261 whole entry, looked up): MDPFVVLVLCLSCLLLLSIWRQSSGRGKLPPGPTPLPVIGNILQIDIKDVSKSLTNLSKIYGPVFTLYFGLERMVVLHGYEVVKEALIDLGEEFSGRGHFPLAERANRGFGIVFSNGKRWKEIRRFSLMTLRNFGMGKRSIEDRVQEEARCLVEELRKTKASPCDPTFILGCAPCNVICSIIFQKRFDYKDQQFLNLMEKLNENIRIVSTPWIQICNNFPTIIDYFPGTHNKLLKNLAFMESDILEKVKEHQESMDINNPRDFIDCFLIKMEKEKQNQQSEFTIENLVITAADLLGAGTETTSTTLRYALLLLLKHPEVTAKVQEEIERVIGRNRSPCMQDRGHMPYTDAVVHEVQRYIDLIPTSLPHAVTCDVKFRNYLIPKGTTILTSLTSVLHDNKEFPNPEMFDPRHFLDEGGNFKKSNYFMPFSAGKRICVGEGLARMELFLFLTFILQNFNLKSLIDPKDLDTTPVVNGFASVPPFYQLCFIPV
# Chain of Lysosomal acid glucosylceramidase (Homo sapiens) (P04062 whole entry, looked up): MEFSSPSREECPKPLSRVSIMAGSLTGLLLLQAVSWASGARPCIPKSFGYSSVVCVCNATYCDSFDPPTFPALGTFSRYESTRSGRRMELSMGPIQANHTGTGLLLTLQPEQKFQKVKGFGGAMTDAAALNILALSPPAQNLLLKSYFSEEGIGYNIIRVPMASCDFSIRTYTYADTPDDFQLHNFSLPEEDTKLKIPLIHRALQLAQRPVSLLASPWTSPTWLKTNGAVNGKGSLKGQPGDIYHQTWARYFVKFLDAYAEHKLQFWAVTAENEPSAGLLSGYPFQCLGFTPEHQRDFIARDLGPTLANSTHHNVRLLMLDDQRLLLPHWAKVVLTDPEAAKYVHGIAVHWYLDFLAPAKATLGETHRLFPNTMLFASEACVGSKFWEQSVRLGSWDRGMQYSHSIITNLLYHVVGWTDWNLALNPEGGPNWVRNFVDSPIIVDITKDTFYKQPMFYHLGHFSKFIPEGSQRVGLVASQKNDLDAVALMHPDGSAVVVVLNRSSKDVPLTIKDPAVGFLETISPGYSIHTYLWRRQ
# Chain of Cytochrome P450 2D6 (Homo sapiens) (P10635 whole entry, looked up): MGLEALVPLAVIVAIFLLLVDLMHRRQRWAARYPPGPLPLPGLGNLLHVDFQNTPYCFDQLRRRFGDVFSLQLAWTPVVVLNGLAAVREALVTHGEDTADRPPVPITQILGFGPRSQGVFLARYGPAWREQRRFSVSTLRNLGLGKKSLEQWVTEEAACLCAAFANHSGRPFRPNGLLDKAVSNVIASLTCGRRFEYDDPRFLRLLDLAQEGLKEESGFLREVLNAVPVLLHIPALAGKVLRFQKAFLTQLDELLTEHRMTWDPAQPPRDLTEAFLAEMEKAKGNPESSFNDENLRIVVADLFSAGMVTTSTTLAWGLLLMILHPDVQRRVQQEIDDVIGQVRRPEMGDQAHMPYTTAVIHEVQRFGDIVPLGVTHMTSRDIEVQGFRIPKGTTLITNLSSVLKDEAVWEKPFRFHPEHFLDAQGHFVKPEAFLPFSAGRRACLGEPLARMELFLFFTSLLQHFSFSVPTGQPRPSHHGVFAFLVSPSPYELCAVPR
SMILES,Potency [1] [µM],"activity change, negative = inhibition [2] [%]","activity change, negative = inhibition [3]","activity, negative = inhibition [4] [%]",Potency [5],Potency [6] [µM],Potency [7],Potency [8],Potency [3],Potency [9],Potency [10],Potency [11],Potency [12],Potency [13],"activity change, negative = inhibition [12]"
Cc1cc(=Nc2ccc3c(c2)c(N)cc(C)[n+]3C)nc(N)n1C,> 11.4,-3.85,-5.3% [at 2.29 µM],-8.63,> 46 µM,> 9.22,inactive,inactive,,,,,,,
Cc1ccc(Nc2nnc(-c3ccc4c(c3)OCO4)o2)c(C)c1,> 11.4,-5.47,,-2.78,> 46 µM,> 9.22,inactive,inactive,2.51 µM (active),inactive,,,,,
Cc1ccc(N[C@H](c2ccccc2)c2ccc3cccnc3c2O)cc1,> 11.4,-6.67,-24.5% [at 2.29 µM],3.71,> 46 µM,> 9.22,inactive,inactive,,inactive,,,,,
Cc1ccc(S(=O)(=O)Nc2ccccc2C=O)cc1,> 11.4,-0.783,,24,> 46 µM,> 9.22,inactive,inactive,inactive,,inactive,5.01 µM (active),,,
Cc1cc(O)c(C(C)C)cc1N=Cc1ccccc1O,> 11.4,7.1,,-2.05,> 46 µM,> 9.22,inactive,inactive,1.58 µM (active),,0.631 µM (active),0.398 µM (active),3.16 µM (active),,
C=C[C@]1(C)C[C@H](OC(=O)CO)[C@]2(C)C3C(=O)CC[C@]3(CC[C@H]2C)[C@H](C)[C@H]1O (stereo partly drawn),> 11.4,-0.357,-21% [at 2.29 µM],-4.08,> 46 µM,> 9.22,inactive,inactive,,inactive,,,,,
COc1ccc2cc1Oc1ccc(cc1)C[C@@H]1c3c(cc(OC)c4c3Oc3cc5c(cc3O4)CCN[C@H]5C2)CCN1C,> 11.4,-4.55,,14.2,> 46 µM,> 9.22,inactive,inactive,inactive,,,,,,
Oc1ccc2ccccc2c1Cc1c(O)ccc2ccccc12,> 11.4,0.512,,-5.79,> 46 µM,> 9.22,inactive,inactive,3.98 µM (active),,2 µM (active),0.316 µM (active),,,
CN1CCN(CC(=O)N2c3ccccc3Sc3cc4ccccc4cc32)CC1,> 11.4,12.2,-21.6% [at 2.29 µM],-5.37,> 46 µM,> 9.22,inactive,inactive,,inactive,,,,,
Oc1ccc(Cc2cc(Cl)cc(Cl)c2O)cc1Cl,> 11.4,-21.8,,-9.97,> 46 µM,> 9.22,inactive,inactive,1.58 µM (active),inactive,0.199 µM (active),1.26 µM (active),,,
c1ccc(/C(=N/Nc2nc3ccccc3s2)c2ccccn2)cc1,> 11.4,-20.5,,-1.49,> 46 µM,> 9.22,inactive,inactive,3.16 µM (active),inactive,,,,,
Cc1ccc2nc(N/N=C\c3cccc(C)n3)cc(C)c2c1,> 11.4,-4.58,,7.26,> 46 µM,> 9.22,inactive,inactive,0.631 µM (active),inactive,,,,3.16 µM (active),
Cc1cc(C)cc(C(=N)c2ccccc2Cc2cccc3ccccc23)c1,> 11.4,1.53,-5.4% [at 2.29 µM],8.92,> 46 µM,> 9.22,inactive,inactive,,,inactive,1.58 µM (active),,,
COc1ccc2c(Cc3c4ccccc4cc4ccccc34)cncc2c1O,> 11.4,9.25,,-0.764,> 46 µM,> 9.22,inactive,inactive,0.126 µM (active),inactive,inactive,2.51 µM (active),,,
C[C@@]12CC[C@@H]3[C@H](CCC4=CC(=O)CC[C@]43C)[C@@H]1CC[C@@H]2C(=O)Cn1cnc2c(=S)nc[nH]c21,> 11.4,2.82,,-2.06,> 46 µM,> 9.22,inactive,inactive,inactive,,,,,,
CN(C)C[C@H]1CCC2=C(C1=O)C(c1ccc(Cl)c(Cl)c1)C1=C(CC[C@H](CN(C)C)C1=O)O2,> 11.4,0.767,-2% [at 2.29 µM],13.6,> 46 µM,> 9.22,inactive,inactive,,inactive,,,0.398 µM (active),,
c1ccc2sc(SCSc3nc4ccccc4s3)nc2c1,> 11.4,-1.38,,2.46,> 46 µM,> 9.22,inactive,inactive,3.98 µM (active),inactive,,1.26 µM (active),3.16 µM (active),,
O=C(O)c1ccccc1-c1ccccc1C(=O)Nc1ccc2c(c1)Cc1ccccc1-2,> 11.4,6.9,-7.1% [at 2.29 µM],-24.1,> 46 µM,> 9.22,inactive,inactive,,,,,,,
O=C(O)C(=Cc1ccc(-c2ccccc2)cc1)C(=O)O,> 11.4,-9.3,,-12.1,> 46 µM,> 9.22,inactive,inactive,0.794 µM (active),,inactive,inactive,,inactive,-41.1% [at 11.4 µM]
C[C@@]12C[C@H](O)[C@@H]3[C@H](CCC4=CC(=O)CC[C@]43C)[C@H]1CC[C@@H]2c1csc(N)n1,> 11.4,4.13,-9.8% [at 2.29 µM],-3.43,1.73 µM (active),> 9.22,inactive,inactive,,inactive,,3.98 µM (active),2.51 µM (active),,
O=C(c1ccccc1)[C@H](Nc1ccc2ccccc2c1)c1ccccc1,> 11.4,23.6,,-0.0129,> 46 µM,> 9.22,inactive,inactive,0.794 µM (active),inactive,,,3.16 µM (active),,
N=C(N)SCc1nc(-c2ccc(Cl)cc2)no1,> 11.4,26,,17.8,> 46 µM,> 9.22,inactive,inactive,1.26 µM (active),inactive,3.98 µM (active),,,,
Cc1cc(Cc2cc(C)cc(C(C)(C)C)c2O)c(O)c(Cc2cc(C)cc(C(C)(C)C)c2O)c1,> 11.4,-27.2,-15.6% [at 2.29 µM],6.72,> 46 µM,> 9.22,inactive,inactive,,,3.16 µM (active),3.16 µM (active),,,
CCN(CC)CC[n+]1ccc2c(C)c3[nH]c4ccccc4c3c(C)c2c1,> 11.4,-22.3,,29.6,> 46 µM,> 9.22,inactive,inactive,2.51 µM (active),,,,,,
CO[C@@H]1/C=C\O[C@@]2(C)Oc3c(C)c(O)c4c(c3C2=O)C(=N[C@H]2CC[C@H](O)O[C@@H]2C)C=C(NC(=O)/C(C)=C\C(=O)[C@@H]2C[C@@H]2[C@@H](O)[C@H](C)[C@@H](O)[C@H](C)[C@H](OC(C)=O)[C@@H]1C)C4=O,> 11.4,26.3,,-2.6,> 46 µM,> 9.22,inactive,inactive,inactive,inactive,,2.51 µM (active),1.26 µM (active),,
